Compound activity from PubChem.
The list is not random: actives were taken first. Their share in the collection is about 9.3%.
FMDV inh – High Throughput Screening for Foot and Mouth Disease Virus Antivirals | actives 1.2% (n = 410,000) | FMDV antiviral cell-based qHTS | Potency, µM (top dose mostly 57.9 µM), usual class: inhibitors; calls by dose curve; tested in HEK293T cells; also: read-out not given here; nearly all actives have a fitted effect of over 45% in size
Vaccinia mCherry – qHTS for Stage-Specific Inhibitors of Vaccinia Orthopoxvirus: mCherry Reporter Primary qHTS. Vaccinia virus mCherry reporter infection, fluorescence. Potency, µM (highest dose often 36.5 µM), actives largely listed as inhibitors. actives 0.63% (n = 310,000); calls by dose curve; tested in A549 cells; also: nearly all actives have a fitted effect of over 35% in size
Vaccinia Venus – qHTS for Stage-Specific Inhibitors of Vaccinia Orthopoxvirus: Venus Reporter Primary qHTS; Vaccinia virus Venus reporter expression, fluorescence; Potency, µM (series often up to 36.5 µM), actives largely listed as inhibitors; actives 0.46% (n = 330,000); AID 720580, 2013; calls by dose curve; tested in A549 cells; also: nearly all actives have a fitted effect of over 30% in size
Sm TGR block – qHTS Assay for the Inhibitors of Schistosoma Mansoni Peroxiredoxins; Schistosoma mansoni thioredoxin glutathione reductase (TGR), Q962Y6; purified TGR, DTNB reduction, TNB absorbance 405 nm; Potency, µM (titrated, usually from 114 µM), usual class: inhibitors; actives 3% (n = 360,000); also: nearly all actives have a fitted effect of over 60% in size
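First, TGR (20 nM dispensed) and NADPH were mixed with compound. Second, a 15 min room-temperature incubation followed. Third, further NADPH and then DTNB were added to start the reaction. Finally, TNB absorbance was monitored kinetically.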
HCMV antiviral – qHTS Assay for inhibitors of the human cytomegalovirus (HCMV); HFF cells, HCMV-luciferase reporter, 72 h; stronger effect = lower value; activity change, negative = inhibition, % at 57.5 µM; actives 4.5% (n = 410,000); in the data active = activity change below about -60%; inconclusive = no clear call, values can overlap the other calls; inactive = above about -39%
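Screen run at 2 compound doses on HFFs infected with reporter HCMV, MOI 1 PFU/cell. Luciferase activity from cell lysates at 72 h post infection gave inhibition relative to buffer-only and Salinomycin wells.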
HCV inhibitor – qHTS Assay for Inhibitors of Hepatitis C Virus (HCV) | Potency, µM (highest dose often 41.8 µM), hits mostly inhibitors | actives 3.4% (n = 340,000) | AID 651820, 2012 | Huh7.5.1 HCVcc-Cre infection, luciferase reporter, 44 h
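Antiviral activity was scored by luciferase reporter output from cells infected with HCVcc-Cre (~0.5 moi) in presence of compound, 44 h infection period, cells seeded 1,000/well 4 h prior.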
A number is an active result; n = inactive; u = inconclusive; x = no result shown; ! = not confirmed by another sample; [ ] = remark or other dose. Unless noted, calls follow the shape of the dose curve; as a rule, active = well fitted curve in the direction sought with a large enough effect; inconclusive = small, poorly fitted or top-dose-only effect, or another doubt; inactive = no such curve, though single readings can be large; an effect the other way counts as inactive or inconclusive.

SMILES	FMDV inh	Vaccinia mCherry	Vaccinia Venus	Sm TGR block	HCMV antiviral	HCV inhibitor
C=CCc1cccc(/C=N/NC(=O)CN2CCN(Cc3ccccc3)CC2)c1O	n	x	x	x	x	x
O=C(CSc1nc2ccsc2c(=O)n1Cc1ccc(C(=O)O)cc1)NCC1CCCO1 (stereo unspecified)	n	n	n	n	n	n
Cc1ccc(NC(=O)C(=O)c2ccc(C)cc2)cc1	n	n	n	n	n	n
c1ccc2c(c1)NC(CN1CCOCC1)CO2 (stereo unspecified)	n	x	n	n	n	n
O=C(Oc1ccccc1)N1CCC[C@@]2(CCN(C(c3ccccc3)c3ccccc3)C2)C1	n	x	x	x	x	x
CC1=C(C#N)C(=O)N(C2CCS(=O)(=O)C2)C(=O)/C1=C\c1ccco1 (stereo unspecified)	x	x	x	8.9µM	x	x
Cc1sc2ncnc(Sc3nnnn3-c3ccccc3)c2c1C	x	11.2µM!	u	u	-71.3	u
COc1ccc(Nc2ncc3c(n2)CC(c2ccccc2)CC3=O)cc1 (stereo unspecified)	n	x	x	n	n	u
O=C(CN1C(=O)NC2(CCc3ccccc32)C1=O)NCc1cccc(C(F)(F)F)c1 (stereo unspecified)	n	n	n	x	n	n
O=C(C1=C[C@H](c2ccccc2)C[C@H](OCc2ccc(CO)cc2)O1)N1CCN(Cc2ccc3c(c2)OCO3)CC1	n	n	n	n	n	u
COc1cccc2c1C(=O)c1c(O)c3c(c(O)c1C2=O)C[C@@](O)(C(C)=O)C[C@@H]3O[C@H]1C[C@H](N)[C@H](O)[C@H](C)O1	n	n	n	n	-100	6.3µM!
CCC(=O)N1CCN(c2ccccc2NC(=O)Cc2ccccc2)CC1	n	x	n	n	n	u
O=C1CCCN1CC(O)CS(=O)(=O)c1ccccc1 (stereo unspecified)	n	x	x	n	n	n
CCOC(=O)c1cccc(NC(=O)c2cnccn2)c1	n	x	x	n	n	n
O=C(Nc1cccnc1)C1(F)C(F)(F)C(F)(F)C(F)(F)C(F)(F)C1(F)F	n	x	n	n	n	3.2µM
Cc1cc(C(=O)CC#N)c(C)n1-c1ccc(OC(F)F)cc1	u	n	n	n	n	u
Cc1ccc(NC(=O)C(=O)NCCN2CCN(S(C)(=O)=O)CC2)cc1C	n	n	n	n	n	n
CCc1ccc(C2=CC(c3cccc(Br)c3)n3nnnc3N2)cc1 (stereo unspecified)	n	n	n	25µM	-66	x
COc1ccc(CNC(=O)c2ccccc2[N+](=O)[O-])cc1	n	x	x	n	-108.2	n
COc1ccc(S(=O)(=O)N/N=C\c2ccc3c(c2)OCO3)c(OC)c1	n	n	n	n	n	3.55µM
COc1ccc(-c2cnc3c(NC=O)cc(-c4cccc(NS(C)(=O)=O)c4)cn23)cc1OC	n	6.3µM	8.9µM	x	n	x
COc1ccc(N(C(=O)c2ccco2)C(C(=O)NC2CCCC2)c2cccnc2)c(OC)c1 (stereo unspecified)	n	n	n	n	n	n
Cc1ccc(NC(=O)c2cc(-c3ccc(C)c(C)c3O)n[nH]2)cc1C	n	n	n	n	n	u
C/C(=C\c1ccco1)C1C(C#N)=C(N)OC2=C1C(=O)CC(C)(C)C2 (stereo unspecified)	n	x	x	35µM	n	n
COCc1nnc(NC(=O)c2ccc(S(=O)(=O)N3CCCc4ccccc43)cc2)o1	n	u	u	n	-78.4	12.6µM
SMILES	FMDV inh	Vaccinia mCherry	Vaccinia Venus	Sm TGR block	HCMV antiviral	HCV inhibitor
CC1=NOC(=O)/C1=C/c1ccc(O)c(Br)c1	25µM	n	n	n	n	n
Cc1cc(C)c(C)c(S(=O)(=O)N2CCC(C(=O)NNC(=O)c3ccccc3O)CC2)c1C	n	u	u	n	n	7.1µM
Cc1ccc2nc(/C(C#N)=C\c3ccc(N4CCCCC4)c([N+](=O)[O-])c3)[nH]c2c1	x	u	n	n	-62	7.1µM
Cc1cc2c(NCC(C)O)ncnc2s1 (stereo unspecified)	n	n	n	x	n	n
Cc1ccc(NC(=O)c2ccc(F)c(S(=O)(=O)NCCc3ccccc3)c2)cc1F	n	u	n	n	-75	x
Cc1[nH]n(-c2nc(-c3ccccc3)cc(=O)[nH]2)c(=O)c1CCO	n	n	n	n	n	n
Cc1cccc(NC(=O)COC(=O)c2ccc(S(=O)(=O)N3CCCCCC3)cc2)c1	n	n	n	n	-99.2	n
Cc1cc(-c2cccs2)c2c(N)c(C(=O)c3ccc4c(c3)OCO4)sc2n1	n	n	n	n	n	u
Cc1ccc2cc(C)c(NCCO)nc2c1	n	x	u	n	-60	n
Cc1cc(Cl)ccc1OC(C)C(=O)Nc1ccc(S(=O)(=O)N2CCOCC2)cc1 (stereo unspecified)	n	n	n	x	n	11.2µM
Cc1nn(C(C)C(=O)c2cccc(Cl)c2)c(C)c1[N+](=O)[O-] (stereo unspecified)	n	u	n	n	n	n
CC[n+]1c(/C=C(\C)SC)sc2ccccc21	x	u	n	n	n	u
O=C(CSc1n[nH]c(=O)n1Cc1ccco1)c1ccc2c(c1)OCCO2	n	x	x	n	n	n
O=Cc1ccc(N2CCCC2)c(F)c1	n	n	n	n	n	n
COc1ccc(/C=N/Nc2nc(C)cc(-c3ccccc3)n2)cc1OC	n	n	n	n	-86	u
CCOC(=O)Cc1csc(SCC(=O)Nc2sc3c(c2C(N)=O)CCC3)n1	n	x	n	u	n	n
Cc1ccc(CN(CC2CCCO2)C(=O)CN2C(=O)C(C(C)C)Oc3ccccc32)o1 (stereo unspecified)	u	x	x	35µM	n	n
O=C(N/N=C/c1ccncc1)c1cc2ccccc2cc1O	n	x	x	n	n	n
CC(=O)Nc1nc2n(n1)C(c1ccc(F)cc1)C=C(c1ccccc1)N2 (stereo unspecified)	n	n	n	3.2µM	n	n
CCOC(=O)C1=C(CSc2nc(-c3ccccc3)ccc2C#N)OC(N)=C(C#N)C1c1ccc(OC)cc1 (stereo unspecified)	n	x	n	n	n	u
N=c1n(CC(=O)c2ccc([N+](=O)[O-])cc2)c2ccccc2n1Cc1ccccc1	n	n	n	n	-83	u
Cc1c(C(=O)OC2CCCC2)[nH]c2c1C(=O)CC(c1ccco1)C2 (stereo unspecified)	u	u	u	n	-94.8	u
